These results are taken from PubChem BioAssay (NCATS).

Structures are written as SMILES. A number with no mark means an inactive call. Results filed as inconclusive are left out. The list shows a part of the results. Active and inactive are the calls of the source. Unless noted, the call rests on the fitted dose curve; in most records, active means well fitted curve in the direction sought with a large enough effect; inconclusive means small, poorly fitted or top-dose-only effect, or another doubt; inactive means no such curve, though single readings can be large; an effect the other way counts as inactive or inconclusive.

The target of assay [1] is Rap guanine nucleotide exchange factor 3 (Homo sapiens) (UniProt O95398). The assay is described as follows: Confirmatory qHTS for antagonist of cAMP-regulated guanine nucleotide exchange factor 3 (EPAC1) (AID 1645880). Further: nearly all actives have a fitted effect of over 55% in size. Further: potency means the concentration at half of the fitted maximal effect. The method in brief:
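Nucleotide exchange uses 100 nM EPAC1, 250 nM RAP1B-BODIPY-GDP and 50 uM GDP, with compounds in a concentration-titration series. After 5 min at room temperature, fluorescence (480 nm ex/540 nm em) is read every 5 min for 30 min. Data are normalized to control ATA and DMSO.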

For assay [2] the target is unchanged. The assay is described as follows: Confirmatory qHTS for agonist of cAMP-regulated guanine nucleotide exchange factor 3 (EPAC1) (AID 1645881). Further: nearly all actives have a fitted effect of over 75% in size. Further: potency means the concentration at half of the fitted maximal effect.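 On activation: EPAC1 catalysed release of BODIPY-GDP from Rap1B seen as fluorescence loss; 100% = effect of cAMP agonist control.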 A general note: qHTS replaces the single test concentration by a dilution series.
Assay [3] concerns the target Rap guanine nucleotide exchange factor 4 (Homo sapiens) (UniProt Q8WZA2). The assay is described as follows: Confirmatory qHTS for agonist of cAMP-regulated guanine nucleotide exchange factor 4 (EPAC2) (AID 1645884).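 Further: nucleotide exchange releases bodipy-GDP from Rap1 and this lowers its fluorescence; nearly all actives have a fitted effect of over 65% in size.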 Further: potency means the concentration at half of the fitted maximal effect.
Assay [4] has the same target. Put plainly: Confirmatory qHTS for antagonist of cAMP-regulated guanine nucleotide exchange factor 4 (EPAC2) (AID 1645885). Further: nearly all actives have a fitted effect of over 25% in size. Further: potency means the concentration at half of the fitted maximal effect.
Assay [5] deals with Rap guanine nucleotide exchange factor 3 (Homo sapiens) (UniProt O95398). The assay is described as follows: Counterscreen qHTS for antagonist of cAMP-regulated guanine nucleotide exchange factor 3 (EPAC1) (AID 1645888).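 Further: fluorescence loss as bound BODIPY-GDP is released from Rap1B; % of control where 0% means no effect.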 Summed up: (§1)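 Rap1B-BODIPY-GDP 250 nM + GDP 50 uM; cpds 7-pt, final 9.74 nM–152 uM (activator mode) or from 7.32 nM upwards (inhibitor mode); RT; FI 480/540 nm at 5 and 30 min, then ± cAMP, reread.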
Rap guanine nucleotide exchange factor 3 (Homo sapiens), sequence (O95398 whole entry, looked up): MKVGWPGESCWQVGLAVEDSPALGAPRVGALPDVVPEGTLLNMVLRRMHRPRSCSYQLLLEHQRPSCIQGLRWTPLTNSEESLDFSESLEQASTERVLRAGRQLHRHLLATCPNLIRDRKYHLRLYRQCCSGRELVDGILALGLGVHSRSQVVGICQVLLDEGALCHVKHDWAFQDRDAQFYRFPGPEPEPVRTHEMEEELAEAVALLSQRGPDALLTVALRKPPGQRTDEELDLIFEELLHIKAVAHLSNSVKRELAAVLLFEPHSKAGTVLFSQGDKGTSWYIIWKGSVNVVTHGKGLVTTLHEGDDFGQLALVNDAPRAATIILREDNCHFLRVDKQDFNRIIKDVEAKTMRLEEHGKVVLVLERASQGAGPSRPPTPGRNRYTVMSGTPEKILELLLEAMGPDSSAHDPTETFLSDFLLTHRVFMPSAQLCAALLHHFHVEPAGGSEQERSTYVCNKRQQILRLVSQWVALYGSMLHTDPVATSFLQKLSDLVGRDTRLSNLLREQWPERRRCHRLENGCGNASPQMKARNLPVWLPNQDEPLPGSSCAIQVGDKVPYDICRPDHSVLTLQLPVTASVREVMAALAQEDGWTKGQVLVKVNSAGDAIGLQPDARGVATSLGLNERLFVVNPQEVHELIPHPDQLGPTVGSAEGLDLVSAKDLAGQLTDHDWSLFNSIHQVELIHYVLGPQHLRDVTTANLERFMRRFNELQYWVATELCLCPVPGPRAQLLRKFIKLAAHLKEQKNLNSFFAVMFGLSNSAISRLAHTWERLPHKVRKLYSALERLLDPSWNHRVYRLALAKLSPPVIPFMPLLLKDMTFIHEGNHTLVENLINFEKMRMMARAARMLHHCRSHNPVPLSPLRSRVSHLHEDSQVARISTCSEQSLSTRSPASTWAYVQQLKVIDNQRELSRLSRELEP
(In general: A counterscreen serves to expose hits that act by an unwanted route or on another target.)

The target is the same in assay [6]. The assay is described as follows: Counterscreen qHTS for agonist of cAMP-regulated guanine nucleotide exchange factor 3 (EPAC1) (AID 1645889). Further: nearly all actives have a fitted effect of over 40% in size. Further: potency means the concentration at half of the fitted maximal effect. On activation: % of control where 0% means no effect. Summed up:
as §1

The nature of assay [7]: AP1 Signaling Pathway (AID 357; active means well fitted curve in either direction with a large enough effect, not every such curve was filed as active;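 further: ME-180 reporter cells stimulated with EGF at its EC50 level; on the % scale 0 is the no-effect control and ±100 the full control effect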). Summed up:
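Modulation of EGF-driven AP-1 transcription was assessed with a beta-lactamase reporter in ME-180 cells. Compound and EC50 EGF were co-incubated 5 hours at 37 °C before 2.5-hour CCF4 loading at room temperature and dual-emission reading.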

The nature of assay [8]: NFAT Signaling Pathway (AID 444; active means well fitted curve in either direction with a large enough effect, not every such curve was filed as active;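 further: carbachol stimulus at about its EC50 of 1 µM final; on the % scale 0 is the no-effect control and ±100 the full control effect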). The following applies: Jurkat NFAT-bla M1, carbachol, beta-lactamase ratio, 5 h; at 17.2 µM (top of the series). Summed up:
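Read-out: CCF4 FRET ratio (460 nm/530 nm) after 1 h RT dye loading, used for %activity and AC50 from titration series. Cells: Jurkat NFAT-β-lactamase/M1 line, treated with compound plus 1 uM carbachol for 5 h, 37 °C.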

Assay [9] can be described thus: Stat Signaling Pathway (AID 446; active means well fitted curve in either direction with a large enough effect, not every such curve was filed as active;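 further: ME-180 cervical cancer cells given 40 pM IL-6 alongside compound; SIE-controlled beta-lactamase reporter measured as 460/530 nm FRET emission ratio; on the % scale 0 is the no-effect control and ±100 the full control effect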). Summed up:
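IL-6/STAT signaling read in ME-180 cells via an SIE beta-lactamase reporter. Stimulus was 40 pM IL-6 (its AC50) for 5 hrs, so both activation and inhibition register.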

The target of assay [10] is Glucocorticoid receptor (Homo sapiens) (UniProt P04150). The assay is described as follows: GR-GFP Redistribution (AID 450;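 active means compounds whose dose series gives a full or clear partial fitted curve of increased nuclear translocation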; further: potency means the concentration at half of the fitted maximal effect). The following applies: U2OS GR-GFP nuclear translocation, laser cytometry, 2 h.
Glucocorticoid receptor (Homo sapiens), sequence (P04150 whole entry, looked up, the tested form may be a part): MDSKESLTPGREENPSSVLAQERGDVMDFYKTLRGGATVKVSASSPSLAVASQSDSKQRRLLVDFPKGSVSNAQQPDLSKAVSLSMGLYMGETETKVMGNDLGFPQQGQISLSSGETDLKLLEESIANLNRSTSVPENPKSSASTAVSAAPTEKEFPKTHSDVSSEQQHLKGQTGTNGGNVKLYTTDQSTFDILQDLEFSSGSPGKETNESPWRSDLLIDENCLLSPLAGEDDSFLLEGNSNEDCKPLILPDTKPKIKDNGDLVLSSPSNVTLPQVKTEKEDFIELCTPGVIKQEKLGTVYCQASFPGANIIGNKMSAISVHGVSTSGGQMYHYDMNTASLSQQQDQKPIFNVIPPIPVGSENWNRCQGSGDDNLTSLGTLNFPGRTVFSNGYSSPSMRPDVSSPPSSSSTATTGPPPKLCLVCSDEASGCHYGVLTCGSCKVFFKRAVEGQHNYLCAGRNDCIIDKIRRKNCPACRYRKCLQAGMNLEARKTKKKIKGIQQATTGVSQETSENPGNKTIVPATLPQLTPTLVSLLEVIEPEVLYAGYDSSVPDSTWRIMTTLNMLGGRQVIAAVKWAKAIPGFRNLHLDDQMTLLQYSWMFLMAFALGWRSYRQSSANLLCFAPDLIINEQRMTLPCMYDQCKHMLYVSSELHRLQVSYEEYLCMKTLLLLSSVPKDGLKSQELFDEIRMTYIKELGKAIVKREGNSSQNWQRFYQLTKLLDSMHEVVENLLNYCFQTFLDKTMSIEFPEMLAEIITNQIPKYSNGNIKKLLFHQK
For assay [11] the target is unchanged. The assay is described as follows: GR-EFC Redistribution (AID 451; calls by dose curve; further: potency means the concentration at half of the fitted maximal effect). The following applies: CHO-K1 GR-EFC translocation, beta-gal luminescence, 2 h. Summed up: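 Translocation of GR-ED fusion to nuclear EA restores b-gal, read by luminescence after 1 h room-temperature detection. Engineered CHO-K1 biosensor cells, 1,000/well, exposed 2 h at 37 C to titrations up to 46 uM final.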

Assay [12] deals with Cytochrome P450 2C9 (Homo sapiens) (UniProt P11712). The assay is described as follows: qHTS Assay for Inhibitors and Substrates of Cytochrome P450 2C9 (AID 883). Further: potency means the concentration at half of the fitted maximal effect; nearly all actives have a fitted effect of over 60% in size. Summed up: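 Inhibition of CYP2C9 is scored as loss of luminescence, with 57uM sulphaphenazole defining 100% inhibition. Substrate Luciferin-H is used at 100uM, equal to its KM; enzyme at 10nM in 25mM KPO4, 60 min at 37C with NADPH regeneration.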

Assay [13] deals with Cytochrome P450 3A4 (Homo sapiens) (UniProt P08684). Put plainly: qHTS Assay for Inhibitors and Substrates of Cytochrome P450 3A4 (AID 884). Further: potency means the concentration at half of the fitted maximal effect; nearly all actives have a fitted effect of over 50% in size. Summed up: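 20 nM human CYP3A4 with 25 uM Luciferin-PPXE (at KM) in 200 mM KPO4, preincubated 10 min with compound; NADPH regeneration started a 60 min RT reaction. Luciferin detected by luminescence, normalized to 57 uM ketoconazole as full inhibition.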
Cytochrome P450 3A4 (Homo sapiens), sequence (P08684 whole entry, looked up): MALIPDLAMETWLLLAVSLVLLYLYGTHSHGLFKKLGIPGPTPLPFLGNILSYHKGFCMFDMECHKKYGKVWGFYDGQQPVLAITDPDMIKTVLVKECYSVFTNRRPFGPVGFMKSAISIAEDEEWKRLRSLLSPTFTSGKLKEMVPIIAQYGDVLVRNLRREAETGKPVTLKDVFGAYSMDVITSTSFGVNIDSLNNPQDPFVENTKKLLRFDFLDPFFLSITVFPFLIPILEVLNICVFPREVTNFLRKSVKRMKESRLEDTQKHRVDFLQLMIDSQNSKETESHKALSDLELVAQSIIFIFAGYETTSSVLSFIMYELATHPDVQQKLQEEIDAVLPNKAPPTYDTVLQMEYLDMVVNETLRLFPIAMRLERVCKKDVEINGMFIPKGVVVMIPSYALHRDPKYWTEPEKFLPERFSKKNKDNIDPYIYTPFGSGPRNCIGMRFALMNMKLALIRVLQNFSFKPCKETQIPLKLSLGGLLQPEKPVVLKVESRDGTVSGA

The target is the same in assay [14]. Put plainly: qHTS Assay for Activators of Cytochrome P450 3A4 (AID 885). Further: nearly all actives have a fitted effect of over 65% in size. The method in brief: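 Quantitative HTS format: compounds preincubated with 20nM human CYP3A4 and Luciferin-PPXE substrate at KM, reaction started by NADPH regeneration, stopped after 60 min, luciferase luminescence read 20 min later.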
The target of assay [15] is DNA dC->dU-editing enzyme APOBEC-3G (Homo sapiens) (UniProt Q9HC16). Put plainly: qHTS for inhibitors of Vif-A3G interactions: Validation (AID 588379). Further: 0% is about no effect. The method in brief: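 HeLa cells stably expressing Vif and A3G-eYFP, 700 cells/well, incubated overnight at 37 deg C, then exposed to compound overnight at 37 deg C. Inhibition of Vif-mediated degradation read as increased yellow fluorescence (Ex 488/Em 500-530) by laser-scanning cytometry.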
DNA dC->dU-editing enzyme APOBEC-3G (Homo sapiens), sequence (Q9HC16 whole entry, looked up): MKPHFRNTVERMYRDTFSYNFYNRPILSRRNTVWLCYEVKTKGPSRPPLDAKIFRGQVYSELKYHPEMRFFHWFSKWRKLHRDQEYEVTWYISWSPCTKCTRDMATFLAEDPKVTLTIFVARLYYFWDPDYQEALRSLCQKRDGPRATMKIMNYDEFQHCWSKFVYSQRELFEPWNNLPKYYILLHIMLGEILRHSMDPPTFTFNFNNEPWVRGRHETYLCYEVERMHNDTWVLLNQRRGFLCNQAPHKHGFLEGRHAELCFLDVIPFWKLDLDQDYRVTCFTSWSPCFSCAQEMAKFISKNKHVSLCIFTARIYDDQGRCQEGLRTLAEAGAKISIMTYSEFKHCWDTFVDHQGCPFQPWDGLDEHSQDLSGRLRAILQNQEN

The target in assay [16] is Tumor susceptibility gene 101 protein (Homo sapiens) (UniProt Q99816). The assay is described as follows: qHTS Assay for Iinhibitors of HIV-1 Budding by Blocking the Interaction of PTAP/TSG101: Hit Validation (AID 651600). Further: potency means the concentration at half of the fitted maximal effect; nearly all actives have a fitted effect of over 70% in size. The method in brief:
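Fluorescence polarization binding assay: Tsg101 binding domain (10 uM) mixed with compounds and FITC-labeled PTAP peptide (50 nM) in HEPES pH 7.5, 0.15 M NaCl, 0.01% Tween 20, EDTA, TCEP; 20 min at r.t.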

Assay [17] is described as follows: qHTS for Inhibitors of the vitamin D receptor (VDR): Hit Validation using a Texas Red Assay (AID 602201). Further: on the % scale 0 is the no-effect control and ±100 the full control effect. Summed up:
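After a 2-hour room-temperature incubation, polarization of Texas-Red emission was read (Ex 595 nm/Em 615 nm). Final mix contained 7 nM Texas Red, 1.5 uM VDR-LBD and LG19078.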

For assay [18], the target named is DNA polymerase kappa (Homo sapiens) (UniProt Q9UBT6). Put plainly: qHTS for Inhibitors of Polymerase Kappa: Confirmatory Assay for Cherry-picked Compounds (AID 720501). Further: potency means the concentration at half of the fitted maximal effect. The following applies: purified Pol-kappa, fluorescent strand-displacement substrate. Summed up: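 Strand-displacement fluorescence read-out: TAMRA reporter released from a BHQ-2-quenched template, measured at 525/598 nm over a 10 min kinetic window. Substrate was 50 nM final; enzyme was 10 nM Pol-kappa, preincubated 15 min at room temperature with compound.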
DNA polymerase kappa (Homo sapiens), sequence (Q9UBT6 whole entry, looked up): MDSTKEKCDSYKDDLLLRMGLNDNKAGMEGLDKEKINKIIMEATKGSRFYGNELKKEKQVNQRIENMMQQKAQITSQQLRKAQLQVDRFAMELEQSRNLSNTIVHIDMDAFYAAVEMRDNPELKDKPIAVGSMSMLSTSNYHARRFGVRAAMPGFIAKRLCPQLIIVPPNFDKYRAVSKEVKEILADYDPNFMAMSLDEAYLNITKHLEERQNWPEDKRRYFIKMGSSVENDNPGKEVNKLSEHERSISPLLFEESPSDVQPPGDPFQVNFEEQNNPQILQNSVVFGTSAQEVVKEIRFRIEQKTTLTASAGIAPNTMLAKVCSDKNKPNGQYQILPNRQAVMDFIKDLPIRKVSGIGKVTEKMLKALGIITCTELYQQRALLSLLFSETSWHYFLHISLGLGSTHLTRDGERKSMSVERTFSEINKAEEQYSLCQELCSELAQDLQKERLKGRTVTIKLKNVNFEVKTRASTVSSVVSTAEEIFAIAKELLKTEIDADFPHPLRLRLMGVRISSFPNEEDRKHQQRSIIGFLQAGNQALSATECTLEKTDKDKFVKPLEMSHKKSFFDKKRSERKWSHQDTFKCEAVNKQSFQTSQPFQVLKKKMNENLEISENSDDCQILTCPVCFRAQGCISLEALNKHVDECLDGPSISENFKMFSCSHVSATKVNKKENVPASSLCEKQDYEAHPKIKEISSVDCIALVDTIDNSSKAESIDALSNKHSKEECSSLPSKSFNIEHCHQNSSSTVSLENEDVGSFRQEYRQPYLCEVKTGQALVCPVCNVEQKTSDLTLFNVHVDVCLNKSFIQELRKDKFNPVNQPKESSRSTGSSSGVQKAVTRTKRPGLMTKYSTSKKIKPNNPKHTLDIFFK

The target of assay [19] is DNA polymerase eta (Homo sapiens) (UniProt Q9Y253). Put plainly: qHTS for Inhibitors of Polymerase Eta: Confirmatory Assay for Cherry-picked Compounds (AID 720502). Further: potency means the concentration at half of the fitted maximal effect. The following applies: Pol eta primer extension, TAMRA/BHQ fluorescence, 10 min. Summed up: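 The reaction starts with 50 nM final labeled DNA substrate added to Pol eta (10 nM) that had sat with compound for 15 min. TAMRA emission at 598 nm is read at 0 and 10 min.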

Rap guanine nucleotide exchange factor 4 (Homo sapiens), sequence (Q8WZA2 whole entry, looked up): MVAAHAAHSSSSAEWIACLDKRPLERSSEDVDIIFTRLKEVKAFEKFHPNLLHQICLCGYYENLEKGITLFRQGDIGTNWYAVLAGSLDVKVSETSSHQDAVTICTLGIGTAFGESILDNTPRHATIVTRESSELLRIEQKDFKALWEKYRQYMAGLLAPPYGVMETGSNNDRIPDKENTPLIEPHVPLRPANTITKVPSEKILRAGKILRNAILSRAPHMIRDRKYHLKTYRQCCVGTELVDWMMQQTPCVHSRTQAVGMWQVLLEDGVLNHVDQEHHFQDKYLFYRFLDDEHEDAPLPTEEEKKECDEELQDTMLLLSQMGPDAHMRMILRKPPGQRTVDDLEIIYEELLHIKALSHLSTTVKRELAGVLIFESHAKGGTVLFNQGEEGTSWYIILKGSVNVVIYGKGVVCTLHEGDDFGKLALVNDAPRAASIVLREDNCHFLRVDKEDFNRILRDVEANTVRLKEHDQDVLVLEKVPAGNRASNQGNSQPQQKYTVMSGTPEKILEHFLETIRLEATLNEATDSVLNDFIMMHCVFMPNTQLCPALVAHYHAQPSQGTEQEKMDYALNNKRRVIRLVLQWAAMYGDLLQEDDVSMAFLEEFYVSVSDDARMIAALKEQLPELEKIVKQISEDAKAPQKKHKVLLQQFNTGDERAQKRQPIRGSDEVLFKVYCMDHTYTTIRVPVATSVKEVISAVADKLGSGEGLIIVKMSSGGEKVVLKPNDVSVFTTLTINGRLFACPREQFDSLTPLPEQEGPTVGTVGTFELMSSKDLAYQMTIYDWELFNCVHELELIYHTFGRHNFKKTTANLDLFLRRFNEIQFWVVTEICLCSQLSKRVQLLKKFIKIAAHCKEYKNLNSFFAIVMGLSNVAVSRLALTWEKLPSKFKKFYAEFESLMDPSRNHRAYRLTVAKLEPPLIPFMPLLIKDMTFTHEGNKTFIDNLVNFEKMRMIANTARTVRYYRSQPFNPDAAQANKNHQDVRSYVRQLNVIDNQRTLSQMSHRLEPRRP
Tumor susceptibility gene 101 protein (Homo sapiens), sequence (Q99816 whole entry, looked up, the tested form may be a part): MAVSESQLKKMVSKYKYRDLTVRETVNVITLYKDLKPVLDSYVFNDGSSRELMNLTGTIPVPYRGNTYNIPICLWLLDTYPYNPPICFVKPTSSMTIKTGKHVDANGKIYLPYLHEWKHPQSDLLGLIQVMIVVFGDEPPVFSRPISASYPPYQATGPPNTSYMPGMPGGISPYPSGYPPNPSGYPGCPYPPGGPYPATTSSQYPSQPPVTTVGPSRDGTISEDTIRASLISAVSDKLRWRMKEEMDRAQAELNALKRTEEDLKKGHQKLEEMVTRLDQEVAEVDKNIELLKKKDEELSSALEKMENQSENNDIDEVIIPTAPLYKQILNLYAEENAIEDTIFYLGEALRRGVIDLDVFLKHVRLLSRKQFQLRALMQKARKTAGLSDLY

As to `COC(=O)c1cn(C(=O)c2cccc3ccccc23)c2ccccc12`, the Potency result in [1], in [2], in assay [3] and in assay [4] was “inactive” each time. For the same compound, in [5], the call was inactive.

For `Cc1ccc(N2C(=O)NC(=O)/C(=C\C=C\c3ccco3)C2=O)cc1`, the Potency in [1] was 42.6 µM (active). In addition, the Potency entry in assay [2], in [3] and in [4] was “inactive” each time. The compound was called inactive in assay [5].

With `Cc1cc(/C=C2/C(=O)NC(=O)N(Cc3ccco3)C2=O)c(C)n1-c1ccccc1O`, the Potency in [1] is 44.7 µM (active); in assay [4] it was 0.19 µM (active). Also, the Potency result in assay [2] was “inactive”. Further, the activation is 11.8% [at 17.1 µM, percent relative to cAMP agonist control] in assay [3] and 17.9% [at 30.8 µM] in assay [6]. Further, the activity change, negative = inhibition in [5] was -13.1% [at 30.8 µM].

Regarding `CCCCn1c(O)c(C=NCCN2CCCCC2)c(=O)[nH]c1=O`, the compound was classed as inactive in assay [7], in assay [9] and in assay [5]. Moreover, the activity change, negative = inhibition in assay [8] is -9.1%. For the same compound, the values for the Potency in assay [10] and in assay [4] were above 20.6 µM and 75.7 µM (active), respectively. In addition, the Potency result in [1], in assay [2] and in assay [3] was “inactive” throughout.

For `CCCCC/C=C\C/C=C\C/C=C\C/C=C\CCCC(=O)Nc1ccc(O)cc1`, the Potency in assay [10] is above 46 µM; in assay [11] it was above 46 µM; in assay [12], 5.01 µM (active); in assay [13] it was 5.01 µM (active). The Potency result in assay [14], in [1], in [2], in assay [3] and in assay [4] was “inactive” each time. Besides, the call in [15] was inactive.

Regarding `COc1ccc(OC)c(N2C(=O)NC(=O)/C(=C/c3ccc([N+](=O)[O-])s3)C2=O)c1`, the Potency in assay [1] is 7.94 µM (active). Besides, the Potency result in assay [2] is “inactive”. For the same compound, the activation was 2.06% [at 17.1 µM, percent relative to cAMP agonist control] in assay [3] and 21.8% [at 30.8 µM] in assay [6]. Also, the activity change, negative = inhibition in assay [4] was -32.4% [at 12.7 µM]; in assay [5] it was 10.9% [at 30.8 µM].

Consider `Cc1cc(=O)oc2cc(OCC(=O)N3CCC(C(=O)O)(c4ccccc4)CC3)ccc12`, for which the Potency in assay [1] is 75.7 µM (active). In addition, the Potency result in [2] and in assay [3] was “inactive” in each case. Also, in assay [5], the result was inactive.

On to `CC[C@@H]1c2ccccc2[C@@H]2CC[C@H]1N2c1ccccc1`, for which the Potency entry in assay [1] and in assay [2] was “inactive” in each case. In addition, the activation was 4.18% [at 17.1 µM, percent relative to cAMP agonist control] in assay [3] and -4.47% [at 30.8 µM] in assay [6]. Besides, the activity change, negative = inhibition is -6.37% [at 12.7 µM] in [4] and -4.57% [at 30.8 µM] in assay [5].

`COc1ccc(C(=O)C2CN(C)CC2c2ccc(Cl)cc2)cc1` (stereo not drawn): the Potency entry in assay [1] and in assay [2] was “inactive” in each case. Besides, the activation in [3] was 2.15% [at 17.1 µM, percent relative to cAMP agonist control]; in [6] it was 27.2% [at 30.8 µM]. Moreover, the activity change, negative = inhibition in [4] was -16.3% [at 12.7 µM]; in [5], 7.3% [at 30.8 µM].

In the case of `Cc1ccc(CN2CCCN(Cc3ccccc3C)S2(=O)=O)cc1`, the Potency result in [1], in assay [2], in assay [3], in assay [4] and in assay [6] was “inactive” each time. The result in assay [5] was inactive.

`O=c1cc(C(F)(F)F)c2cc3c4c(c2o1)CCCN4CCC3`: the Potency in assay [16] was 0.651 µM (active); in assay [2], 50.1 µM (active); in assay [3], 39.8 µM (active); in assay [4], 60.1 µM (active); in [6], 50.1 µM (active). In addition, in [1], the Potency entry was “inactive”. In addition, the outcome in assay [5] was inactive.

For the compound `O=C1NC(=S)NC(=O)C1=Cc1cccn1-c1ccc(O)cc1`, the Potency entry in [17] and in assay [2] was “inactive” each time. Further, the Potency in assay [1] was 3.55 µM (active). In addition, the activation in assay [3] was 2.5% [at 17.1 µM, percent relative to cAMP agonist control]. For the same compound, the activity change, negative = inhibition in assay [4] was -7.44% [at 12.7 µM]; in assay [5], -4.08% [at 30.8 µM].

As for `O=C1NC(=O)N(Cc2ccco2)C(=O)/C1=C\c1ccc(-c2ccc(F)cc2)o1`, the Potency is 42.3 µM (active) in assay [18], 47.8 µM (active) in assay [19] and 22.4 µM (active) in assay [1]. The Potency result in [2] was “inactive”. Moreover, the activation in assay [3] was -0.903% [at 17.1 µM, percent relative to cAMP agonist control]. The activity change, negative = inhibition is -6.14% [at 12.7 µM] in assay [4] and -21.9% [at 30.8 µM] in assay [5].

`Cc1ccc(N2C(=O)NC(=O)/C(=C\C=C\c3ccco3)C2=O)cc1C`: the Potency in assay [1] is 33.8 µM (active). For the same compound, the Potency entry in assay [2], in [3] and in assay [4] was “inactive” in each case. The compound was called inactive in assay [5].

As to `O=C1NC(=O)N(Cc2ccc(F)cc2)C(=O)/C1=C\c1ccc([N+](=O)[O-])s1`, the Potency in assay [1] was 12 µM (active). In addition, the Potency result in assay [2], in [3] and in assay [4] was “inactive” in each case. For the same compound, in [5], the compound was classed as inactive.
